According to the supplement of paper PMC7261846:
Where a name gives a salt, the structure may show the parent alone. ± gives the uncertainty stated by the source.

System: Candida albicans SNY425 biofilm
Assay: biofilm OD600 with compound plus antifungal (OD600 (absorbance)); higher = more biofilm remaining
[1] = assay detail: disruption of 24-h mature biofilm (compound + antifungal for a second 24 h)
[2] = assay detail: sustained inhibition (compound + antifungal during 90-min adherence and 24-h growth)

Structure (SMILES)	biofilm OD600 [1]	biofilm OD600 [2]
O=C1Nc2ccc([N+](=O)[O-])cc2C1=O [5-Nitroisatin] + C[C@@H]1[C@H](O)[C@@H](C)/C=C/C=C/C=C/C=C/C=C/C=C/C=C/[C@H](O[C@@H]2O[C@H](C)[C@@H](O)[C@H](N)[C@@H]2O)C[C@@H]2O[C@](O)(C[C@@H](O)C[C@@H](O)[C@H](O)CC[C@@H](O)C[C@@H](O)CC(=O)O[C@H]1C)C[C@H](O)[C@H]2C(=O)O [amphotericin B] (first compound 12.5 µM)	0.256 ± 0.005	0.159 ± 0.013
O=C(O)CNC(=O)C(CS)Cc1ccccc1 (racemic) [DL-Thiorphan] + CC[C@H](C)C[C@H](C)CCCCCCCCC(=O)N[C@H]1C[C@@H](O)[C@@H](NCCN)NC(=O)[C@@H]2[C@@H](O)CCN2C(=O)[C@H]([C@H](O)CCN)NC(=O)[C@H]([C@H](O)[C@@H](O)c2ccc(O)cc2)NC(=O)[C@@H]2C[C@@H](O)CN2C(=O)[C@H]([C@@H](C)O)NC1=O [caspofungin] (first compound 12.5 µM)	0.262 ± 0.013	0.163 ± 0.0098
CNC(=O)[C@H](Cc1c[nH]c2ccccc12)NC(=O)[C@@H](CC(=O)NO)CC(C)C + CC[C@H](C)C[C@H](C)CCCCCCCCC(=O)N[C@H]1C[C@@H](O)[C@@H](NCCN)NC(=O)[C@@H]2[C@@H](O)CCN2C(=O)[C@H]([C@H](O)CCN)NC(=O)[C@H]([C@H](O)[C@@H](O)c2ccc(O)cc2)NC(=O)[C@@H]2C[C@@H](O)CN2C(=O)[C@H]([C@@H](C)O)NC1=O [caspofungin] (first compound 12.5 µM)	0.278 ± 0.01	0.187 ± 0.0076
CC(C)C[C@H](NP(=O)(O)O[C@@H]1O[C@@H](C)[C@H](O)[C@@H](O)[C@H]1O)C(=O)N[C@@H](Cc1c[nH]c2ccccc12)C(=O)O [Phosphoramidon] + CC[C@H](C)C[C@H](C)CCCCCCCCC(=O)N[C@H]1C[C@@H](O)[C@@H](NCCN)NC(=O)[C@@H]2[C@@H](O)CCN2C(=O)[C@H]([C@H](O)CCN)NC(=O)[C@H]([C@H](O)[C@@H](O)c2ccc(O)cc2)NC(=O)[C@@H]2C[C@@H](O)CN2C(=O)[C@H]([C@@H](C)O)NC1=O [caspofungin] (first compound 12.5 µM)	0.273 ± 0.012	0.191 ± 0.013
O=C(NCCCCN1CCOCC1)c1cc2ccccc2o1 + CC[C@H](C)C[C@H](C)CCCCCCCCC(=O)N[C@H]1C[C@@H](O)[C@@H](NCCN)NC(=O)[C@@H]2[C@@H](O)CCN2C(=O)[C@H]([C@H](O)CCN)NC(=O)[C@H]([C@H](O)[C@@H](O)c2ccc(O)cc2)NC(=O)[C@@H]2C[C@@H](O)CN2C(=O)[C@H]([C@@H](C)O)NC1=O [caspofungin] (first compound 12.5 µM)	0.251 ± 0.014	0.202 ± 0.01
NC(=O)c1cccc(-c2cccc(OC(=O)NC3CCCCC3)c2)c1 + OC(Cn1cncn1)(Cn1cncn1)c1ccc(F)cc1F [fluconazole] (first compound 12.5 µM)	0.283 ± 0.0052	0.118 ± 0.0073
CCCC[C@@H](C=O)NC(=O)OC(C)(C)C + OC(Cn1cncn1)(Cn1cncn1)c1ccc(F)cc1F [fluconazole] (first compound 12.5 µM)	0.243 ± 0.0054	0.117 ± 0.0068
CC(C)CN(C[C@@H](O)[C@H](Cc1ccccc1)NC(=O)O[C@H]1CCOC1)S(=O)(=O)c1ccc(N)cc1 [amprenavir] + C[C@@H]1[C@H](O)[C@@H](C)/C=C/C=C/C=C/C=C/C=C/C=C/C=C/[C@H](O[C@@H]2O[C@H](C)[C@@H](O)[C@H](N)[C@@H]2O)C[C@@H]2O[C@](O)(C[C@@H](O)C[C@@H](O)[C@H](O)CC[C@@H](O)C[C@@H](O)CC(=O)O[C@H]1C)C[C@H](O)[C@H]2C(=O)O [amphotericin B] (first compound 12.5 µM)	0.283 ± 0.009	0.232 ± 0.011
O=C(NCCCCN1CCOCC1)c1cc2ccccc2o1 + OC(Cn1cncn1)(Cn1cncn1)c1ccc(F)cc1F [fluconazole] (first compound 12.5 µM)	0.258 ± 0.0098	0.158 ± 0.008
CC(C)C[C@H](NC(=O)[C@@H](O)[C@H](N)Cc1ccccc1)C(=O)O [Bestatin·HCl] + C[C@@H]1[C@H](O)[C@@H](C)/C=C/C=C/C=C/C=C/C=C/C=C/C=C/[C@H](O[C@@H]2O[C@H](C)[C@@H](O)[C@H](N)[C@@H]2O)C[C@@H]2O[C@](O)(C[C@@H](O)C[C@@H](O)[C@H](O)CC[C@@H](O)C[C@@H](O)CC(=O)O[C@H]1C)C[C@H](O)[C@H]2C(=O)O [amphotericin B] (first compound 12.5 µM)	0.288 ± 0.0087	0.211 ± 0.0059
